G9a inh – blocks human histone lysine methyltransferase G9a. Q96KQ7. G9a H3K9 monomethylation, AlphaScreen, 2 h. Potency, µM (top dose mostly 102 µM), inactives show at the top dose activity, negative = inhibition, hits mostly inhibitors. 350,000 tested, 8.8% active. AID 504332; note: potency is the fitted concentration of half-maximal effect; % is set by controls: 0 for no effect and ±100 for the full control effect; nearly all actives have a fitted effect of over 75% in size
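Readings reflect AlphaScreen signal from monomethyl-H3K9 antibody detection. HMT at 20 nM; substrate b-H3K9 500 nM; cofactor SAM 20 uM; 2 h RT reaction; compounds tested as titrations in qHTS with 15 min preincubation.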
JMJD2A Tudor – JMJD2A Tudor domain (human) inhibition; AlphaScreen JMJD2A-Tudor / H3K4me3 peptide binding; Potency, µM (highest dose often 114 µM), without a hit: top-dose activity change, negative = inhibition, usual class: inhibitors; 390,000 tested, 4.4% active; AID 504339; note: potency is the fitted concentration of half-maximal effect; % is set by controls: 0 for no effect and ±100 for the full control effect; nearly all actives have a fitted effect of over 50% in size
Target sequence (O75164 whole entry, looked up, the tested form may be a part): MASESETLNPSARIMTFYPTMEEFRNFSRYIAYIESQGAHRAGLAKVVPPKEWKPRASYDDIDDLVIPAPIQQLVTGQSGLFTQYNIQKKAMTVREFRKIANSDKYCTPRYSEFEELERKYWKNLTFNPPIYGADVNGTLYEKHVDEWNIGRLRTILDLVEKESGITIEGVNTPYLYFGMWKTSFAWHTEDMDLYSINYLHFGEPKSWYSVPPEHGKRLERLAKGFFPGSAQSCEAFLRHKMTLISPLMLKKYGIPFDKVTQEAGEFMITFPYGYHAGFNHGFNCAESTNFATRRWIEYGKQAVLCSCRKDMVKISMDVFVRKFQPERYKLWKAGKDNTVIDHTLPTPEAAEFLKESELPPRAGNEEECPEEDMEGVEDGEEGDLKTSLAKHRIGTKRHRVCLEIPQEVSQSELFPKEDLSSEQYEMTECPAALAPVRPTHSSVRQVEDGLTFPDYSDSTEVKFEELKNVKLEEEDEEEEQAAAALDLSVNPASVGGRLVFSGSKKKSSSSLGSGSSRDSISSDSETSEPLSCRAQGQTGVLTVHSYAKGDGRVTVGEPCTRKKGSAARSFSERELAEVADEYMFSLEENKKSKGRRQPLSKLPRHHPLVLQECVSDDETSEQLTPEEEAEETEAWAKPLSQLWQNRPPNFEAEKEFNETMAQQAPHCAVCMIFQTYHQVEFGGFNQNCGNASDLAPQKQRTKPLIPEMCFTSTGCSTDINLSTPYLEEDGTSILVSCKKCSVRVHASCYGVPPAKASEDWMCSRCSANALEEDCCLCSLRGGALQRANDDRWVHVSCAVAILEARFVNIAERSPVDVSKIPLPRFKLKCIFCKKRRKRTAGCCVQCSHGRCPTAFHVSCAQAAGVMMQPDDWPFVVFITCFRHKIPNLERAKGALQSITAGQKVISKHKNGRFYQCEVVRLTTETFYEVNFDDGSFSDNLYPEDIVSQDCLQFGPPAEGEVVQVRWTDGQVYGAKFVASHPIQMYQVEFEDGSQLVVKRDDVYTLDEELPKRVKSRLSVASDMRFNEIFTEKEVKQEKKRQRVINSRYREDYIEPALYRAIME
PLK1 PBD inh – blocks phosphopeptide binding to human PLK1 polo-box domain; P53350; Plk1 PBD binding of FITC phosphopeptide, fluorescence polarization; Potency, µM, for the others: max response, negative = inhibition, hits mostly inhibitors; 360,000 tested, 2.8% active; note: potency is the fitted concentration of half-maximal effect; series mostly up to about 57 µM; % is set by controls: 0 for no effect and ±100 for the full control effect; nearly all actives have a fitted effect of over 65% in size
HP1b binding inh – inhibitors of HP1-beta chromodomain binding to methylated histone tails; AlphaScreen HP1-beta / biotin-H3K9me3 peptide binding; Potency, µM (doses to about 114 µM), for the others: at the top dose activity change, negative = inhibition, actives largely listed as inhibitors; 390,000 tested, 0.56% active; AID 540317; note: potency is the fitted concentration of half-maximal effect; nearly all actives have a fitted effect of over 70% in size
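Compound inhibition of the preformed complex between 50 nM HP1-beta and 50 nM biotinylated H3K9me3 peptide was read by AlphaScreen. Buffer was PBS pH 7.4 with 0.01% Tween-20. Incubations ran 30 min at room temperature, with 10 ug/mL donor/acceptor beads.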
BAZ2B inh – inhibitors of human BAZ2B bromodomain; Q9UIF8; AlphaScreen BAZ2B-H3K14Ac peptide displacement; Potency, µM (highest dose often 114 µM), for inactives: at the top dose activity change, negative = inhibition, usual class: inhibitors; 360,000 tested, 4.4% active; AID 504333; note: potency is the fitted concentration of half-maximal effect; % is set by controls: 0 for no effect and ±100 for the full control effect; nearly all actives have a fitted effect of over 60% in size
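BAZ2B 50 nM plus b-H3(5-23)K14Ac 50 nM, PBS pH 7.4/0.01% Tween-20, 30 min RT; compound added (max 110 uM), 30 min RT; streptavidin donor/Ni-chelate acceptor beads 10 ug/mL final, 20 min dark; AlphaScreen read.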
PI5P4K alpha inh – inhibitors of human PI5P4K alpha; 330,000 tested, 1.2% active; max response, %; PI5P4Kalpha enzyme, ADP-Glo luminescence, 60 min; stronger effect = lower value; AID 652105; P48426; active = max response of -50% or lower; inconclusive = between -30% and -50%; inactive = -30% or higher; note: value at the top dose of about 77 µM; % is set by controls: 0 for no effect and ±100 for the full control effect
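Compounds were pin-transferred onto PI5P4Kalpha and substrate in HEPES pH 7.4 buffer with EGTA, CHAPS and 5% DMSO. ATP (5 microM final) started the reaction, which ran 60 minutes at room temperature before ADP-Glo detection.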
Active calls of the source: *; ? = inconclusive; / = no result given; ! = not confirmed by another sample; [ ] = remark or other dose. Shown are actives, neighbours in structure and some others; about 12% of the full set was active somewhere. Unless noted, calls come from the whole dose curve; as a rule, active = well fitted curve in the direction sought with a large enough effect; inconclusive = small, poorly fitted or top-dose-only effect, or another doubt; inactive = no such curve, though single readings can be large; an effect the other way counts as inactive or inconclusive.

SMILES | G9a inh | JMJD2A Tudor | PLK1 PBD inh | HP1b binding inh | BAZ2B inh | PI5P4K alpha inh
COc1ccc(CN2CCCC(C(=O)c3cccc(Cl)c3)C2)cc1 (stereo unspecified) | 20% | 0% | -1% | 58% | -5% | -2
N[C@@H](Cc1ccc(N(CCCl)CCCl)cc1)C(=O)O | 7.9µM* | -27% | -11% | 25% | -27% | -6
Cc1cc(C)cc(N2C(=O)NC(=O)/C(=C\c3cc(C)n(C)c3C)C2=O)c1 | ? | -19% | -16% | 6% | -6% | -5
CC/C(=N\Nc1ccccc1)c1c(O)n(-c2ccc(OC)cc2)c(=O)[nH]c1=O | 40µM* | -14% | -1% | 12% | -20% | -3
O=C(/C=C/c1ccccc1)NC(=S)N1C[C@H]2C[C@H](C1)c1cccc(=O)n1C2 | 32µM* | -24% | ? | 9% | -2% | -9
OC(Cn1cncn1)(Cn1cncn1)c1ccc(F)cc1F | -23%[2.33 µM] | 1% | -6% | 68% | / | -6
Cc1ccc2[nH]c(C)c(CCNCc3cccnc3)c2c1 | 50µM* | 7% | -2% | 23% | ? | 1
c1cnc(N2CCCC3(CCNCC3)C2)nc1 | -15%[12.7 µM] | / | / | / | / | /
CCOc1ccc(N2C(=O)/C(=C\c3cccs3)C(=O)NC2=S)cc1 | 7.1µM* | 35µM* | 2.7µM* | 23% | -33% | -64*
CN(C)c1ccc(CN2CCc3nc(N4CCN(c5ccccn5)CC4)ncc3C2)cc1 | ? | 35µM* | / | 28µM* | 25µM* | /
CC(C)CN1CC[C@@]2(CCCN(C(=O)Oc3ccccc3)C2)C1 | 6%[12.7 µM] | / | / | / | / | /
CC1=NN(c2ccccc2)C(=O)C1/C=C1\C(=O)NC(=O)N(c2ccc(C)c(C)c2)C1=O (stereo unspecified) | 45µM* | -5%[11.4 µM] | 21µM* | -14% | ? | -25
Cc1c(N=Cc2c(O)n(Cc3ccccc3)c(=O)[nH]c2=O)c(=O)n(-c2ccccc2)n1C | -10% | 3% | -2% | 20% | -6% | -5
Cc1ccccc1N1C(=O)CC(=O)NC1=O | 45µM* | -12% | -4% | 34% | 11% | /
C=CCn1c(C)c(C=C2C(=O)NC(=O)NC2=O)c2ccccc21 | 50µM* | -30% | 27µM* | 22% | -38% | -17
CN1CCN(CC#CCOc2ccc(Cl)cc2)CC1 | 11µM* | 7.9µM* | -11% | ? | 40µM* | -2
Oc1ccc(Cl)cc1CN1CCN(Cc2ccccc2)CC1 | ? | -24%[57.1 µM] | -8% | 72% | ? | 3
C[n+]1c(-c2ccccc2)c2cc(N)ccc2c2ccc(N)cc21 | ? | ? | -22% | -21% | 40µM* | -22
CCOC(=O)c1ccc(NC(=O)CSc2nc3c(cc2C#N)N2CCC3CC2)cc1 | 10%[59 µM] | 4% | / | 47% | -3% | /
Cc1ccc(Cn2c(SCc3ccc(C(=O)NC4CCCC4)cc3)nc3ccncc32)cc1 | ? | -10% | / | 53% | -2% | /
CCN1CCN(Cc2ccc(C)cc2C)CC1 | 56µM* | -17% | -4% | 56% | ? | 0
CC(C)n1c(=O)c(C=Nc2ccc(S(N)(=O)=O)cc2)c(O)n(Cc2ccco2)c1=O | ? | -21% | -27% | 2% | ? | -28
Clc1ccc(C2CC3CCC2N3)cn1 (stereo unspecified) | 41%[59 µM] | / | / | / | / | /
O=c1c2ccccc2nc(-c2ccco2)n1-c1ccc(Br)cc1 | 8% | -3% | 0% | 19% | -11% | 8
COc1cc2c3cc1Oc1cc(ccc1O)C[C@@H]1c4c(cc(OC)c(O)c4Oc4cccc(c4)C[C@@H]3N(C)CC2)CC[N+]1(C)C | ? | -14% | 3% | 26% | 7% | 0
SMILES | G9a inh | JMJD2A Tudor | PLK1 PBD inh | HP1b binding inh | BAZ2B inh | PI5P4K alpha inh
S=c1[nH]nc(Cn2c(-c3ccccn3)nc3ccccc32)n1-c1ccc2c(c1)OCCO2 | -135%[59 µM] | 3.2µM* | -15% | ? | -6% | -21
COc1cccc(-n2c(/C=C/c3ccccc3O)nc3ccccc3c2=O)c1 | -11%[59 µM] | -3% | / | 23% | -1% | /
COc1ccc(/C=C2/C(=O)NC(=O)N(c3ccc(C)c(C)c3)C2=O)cc1CN1C(=O)c2ccccc2C1=O | 11µM* | 50µM* | 4.2µM* | -11% | 50µM* | -66*
COc1cc2c(cc1OC)-c1c(OC)c(OC)cc3c1[C@H](C2)[N+](C)(C)CC3 | 14µM* | ? | -3% | -6% | -30% | -3
O=c1[nH]c(=O)n(Cc2ccco2)c(O)c1C=NCCN1CCOCC1 | ? | -9% | -17% | 46% | 6% | -20
O=[N+]([O-])c1ccc(CNCCc2ccccc2)cc1 | 7.9µM* | 20µM* | 4% | ? | 50µM* | 21
Cc1ccccc1-n1c(/C=C/c2ccc(O)cc2)nc2ccccc2c1=O | 15%[59 µM] | -14% | / | 64% | 9% | /
CCC(=NCCO)c1c(O)n(-c2ccccc2)c(=O)[nH]c1=O | 18%[2.33 µM] | -9% | -6% | 14% | 5% | -2
O=C(Oc1ccc2cc(Br)ccc2c1)N1CCCCCC1 | 53%[59 µM] | / | / | / | 94% | /
C=CCn1c(O)c(/C(CC)=N/NC(=S)Nc2ccccc2)c(=O)[nH]c1=O | / | -10% | -14% | 18% | -10% | -26
CCC(=O)Nc1cccc(-c2nnc(SCC(=O)NCc3ccco3)n2C)c1 | 50µM* | -10% | -7% | 24% | -1% | 2
CC(C)COC(=O)OCN1C(=O)CN(CCN2CC(=O)N(COC(=O)OCC(C)C)C(=O)C2)CC1=O | 13µM*! | -7% | -8% | 48% | 1% | 0
CCOC(=O)c1c(P(=O)(N2CCOCC2)N2CCOCC2)noc1N | -26% | -2%[11.4 µM] | -14% | 70% | 9% | 3
CN1CCc2c(C#N)c(Cl)nc(Cl)c2C1 | 45µM* | -11% | -12% | 50% | -1% | 7
O=C1NCCOC(=O)[C@@H](Cc2ccc(F)cc2)CC/C=C/C[C@@H]1CC(=O)N(CCO)Cc1ccccc1 | / | -3% | 3% | 15% | / | -2
Clc1ccc(CNC2CN3CCC2CC3)cc1 (stereo unspecified) | -15%[59 µM] | -19% | -4% | 33% | -5% | 1
O=C(Cc1ccccc1)N1CCN(C2CCCC2)CC1 | -31%[2.33 µM] | 32µM* | -7% | -34% | ? | 3
Cc1cc(C=C2C(=O)NC(=O)NC2=O)c(C)n1-c1ccc2c(c1)OCO2 | ? | -35% | 1% | 36% | -26% | ?
COc1cc(CC2C(=O)N(C)C(=O)N(C)C2=O)ccc1OCc1ccccc1 | -23%[59 µM] | -17% | -27% | 1% | -6% | /
CN1C2CCC1/C(=C/c1ccccn1)C(=O)/C2=C\c1ccccn1 | ? | 79µM* | 27µM* | -3% | -24% | -7
CCC(CC)N1CCN(C(=O)Cc2ccccc2)CC1 | 11µM* | 3.2µM* | 0% | ? | ? | /
CC(C)(C)n1nnnc1C(c1ccnc2ccccc12)N1CCC2(CC1)C(=O)NCN2c1ccccc1 (stereo unspecified) | / | / | -5% | / | / | 7
CC(=O)Nc1ccc(CC(=O)N2CCN(Cc3ccccc3)CC2)cc1 | -2% | -9% | -9% | 5% | -6% | -5
C[C@H](N)Cc1ccccc1 | -36%[12.7 µM] | / | / | / | / | /
NCCCP(=O)(O)CC1CCCCC1 | 40%[59 µM] | / | / | / | / | /

Assay outcomes: PubChem BioAssay, National Center for Advancing Translational Sciences (NCATS)
